Results on 86 compounds are retold here after PubChem BioAssay AID504847 (National Center for Advancing Translational Sciences (NCATS), 2011).

About 3,700 (0.93%) of roughly 400,000 compounds were called active. Not shown: some 3% with an inconclusive outcome. This is one part of a sample in which actives are shown more often than they occur. Calls come from the whole dose curve; as a rule, active = well fitted inhibition curve with a large enough effect; inconclusive = small, poorly fitted or top-dose-only effect, or another doubt; inactive = no such curve, though single readings can be large or run the other way.
% is set by controls: 0 for no effect and ±100 for the full control effect; potency is the fitted concentration of half-maximal effect.

The target of this assay is Vitamin D3 receptor (Homo sapiens) (UniProt P11473). In words: Inhibitors of the vitamin D receptor (VDR): qHTS. The note with it: VDR-SRC2-3 peptide fluorescence polarization, 2 h; max response, negative = inhibition: active compounds read low. A digest of the protocol: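 After 23 nl compound addition and a short centrifugation, plates sat for 2 hours at ambient temperature; polarization of fluorescence then indicated loss of VDR binding to peptide SRC2-3.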
Sequence of Vitamin D3 receptor (Homo sapiens) (P11473 whole entry, looked up): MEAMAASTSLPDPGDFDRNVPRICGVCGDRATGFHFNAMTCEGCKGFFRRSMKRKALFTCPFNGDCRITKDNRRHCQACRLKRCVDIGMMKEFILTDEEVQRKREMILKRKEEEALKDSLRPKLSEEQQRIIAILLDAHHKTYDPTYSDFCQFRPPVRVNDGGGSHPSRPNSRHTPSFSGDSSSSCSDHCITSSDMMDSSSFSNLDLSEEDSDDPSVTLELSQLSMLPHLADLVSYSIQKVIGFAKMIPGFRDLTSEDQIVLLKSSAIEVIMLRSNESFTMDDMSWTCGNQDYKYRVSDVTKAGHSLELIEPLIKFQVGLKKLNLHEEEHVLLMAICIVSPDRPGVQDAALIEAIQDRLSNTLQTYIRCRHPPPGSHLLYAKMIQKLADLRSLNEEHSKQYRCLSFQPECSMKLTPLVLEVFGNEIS
(In general: qHTS replaces the single test concentration by a dilution series.)
`COc1ccc(NC(=O)c2sc3nc[nH]c(=O)c3c2C)cc1`: the max response, negative = inhibition was 6.76% (inactive).
Take `CCOC(=O)c1cccc(NS(=O)(=O)c2cc(-c3cnc(C)o3)ccc2OC)c1`: the max response, negative = inhibition was 1.33% (inactive).
Still for that read-out and setting: to `CC1CCc2noc(NC(=O)c3ccc([N+](=O)[O-])cc3)c2C1` (stereo unspecified) belongs 20% (inactive); to `CCOc1ccc(CNC(=O)c2cc(=O)[nH]c3ccc(S(=O)(=O)N4CCCCC4)cc23)cc1`, 6.6% (inactive); to `Cc1csc(NC(=O)c2ccc(-c3ccc(Cl)cc3Cl)o2)n1`, -1.72% (inactive).
Consider `Cc1cc(C(=O)CCl)c(C)n1CC1COc2ccccc2O1` (stereo unspecified), for which the Potency was 89.1 µM (active).
With `Cc1ccc(-c2noc(-c3nnn(-c4cccc(C(F)(F)F)c4)c3N)n2)cc1`, the max response, negative = inhibition is 7.83% (inactive).
Same read-out and setting: as for `CCOC(=O)c1ccc(NC(=O)c2nc(SCc3ccc(F)cc3)ncc2Cl)cc1`, the figure is -10.3% (inactive); as for `CCOc1cccc2cc(-c3cn4c(n3)sc3cc(C)ccc34)c(=O)oc12`, 10.9% (inactive).
On to `CCC(CO)Oc1cc(NC(=O)c2ccc(Cl)cc2)c2ncn(C(C)C)c2c1` (stereo unspecified), for which the max response, negative = inhibition is -27.1% (inactive).
Take `COc1ccc(OCCCn2c(C)nc3cc(C)c(C)cc32)cc1`: the max response, negative = inhibition was 10% (inactive).
Consider `CC(C)n1cnc2c(NCc3ccccc3)cc(OCC3CCN(C)CC3)cc21`, for which the Potency is 50.1 µM (active).
With `Cc1ccccc1C1=N/C(=C/c2cccnc2)C(=O)O1`, the Potency was 70.8 µM (active).
Turning to `OC[C@@H]1O[C@H](n2cnc3c(SCc4ccccc4)ncnc32)[C@H](O)[C@H]1O`, the max response, negative = inhibition is -14.3% (inactive).
Same read-out and setting: to `Cc1ccc(C)c(Nc2nnc(-c3ccc(C)c(S(=O)(=O)N4CCCCC4)c3)c3ccccc23)c1` belongs 2.71% (inactive); to `CCOC(=O)c1c(C)[nH]c(CCC(=O)NCCCN2CCN(c3cc(C)ccc3C)CC2)c1C`, 1.52% (inactive).
On the same count and under the same terms, as for `C=C(C)C1CC=C(CO)CC1` (stereo unspecified), the figure is 1.87% (inactive); as for `COC(=O)c1ccc(-c2nc3cc(NC(C)=O)ccc3o2)cc1`, -22.5% (inactive).
As for `O=C(Cn1cnc2c(OCc3ccccc3)ncnc21)NCc1nc2ccccc2[nH]1`, the Potency is 79.4 µM (active).
With `Cc1ccc(SC(CC(=O)c2ccc(C(C)(C)C)cc2)C(=O)O)cc1` (stereo unspecified), the Potency was 20 µM (active).
With `CC(=O)Oc1c2c(c3c(c1CC=C(C)C)O[C@@]14C(=CC5CC1C(C)(C)OC4(C/C=C(\C)C(=O)O)C5=O)C3=O)OC(C)(CCC=C(C)C)C=C2` (stereo partly specified), the Potency was 3.16 µM (active).
Consider `COCCOC(=O)c1sc(=S)n(CCOC)c1N`, for which the max response, negative = inhibition was -9.87% (inactive).
The same measure, in the same setting: as for `COc1ccccc1OCC(=O)Nc1nnc2n1CCS2`, the figure is -3.73% (inactive).
`N#Cc1c(N2CCCCC2)nc(N)c2c(N)nc(SCC(=O)O)cc12`: the Potency is 50.1 µM (active).
As for `COc1ccc(/C=C/C(=O)c2cc(Br)ccc(=O)c2O)cc1`, the Potency was 50.1 µM (active).
Take `COc1ccc(CNC(=O)C2CCN(C(=O)c3ccco3)CC2)cc1`: the max response, negative = inhibition is 3.03% (inactive).
The same measure, in the same setting: to `Cc1oc2ncnc(N3CCOCC3)c2c1C(=O)NCCc1ccccc1` belongs 9.03% (inactive); to `Cc1ccc(S(=O)(=O)c2nc(-c3cccs3)oc2N2CCCCC2)cc1`, 28.2% (inactive); to `CCN(CCCNC(=O)c1ccc(Sc2ccc(C)cc2)c(NC(C)=O)c1)c1cccc(C)c1`, 9.47% (inactive).
In the case of `Cc1c(Br)cc(C(=O)N2CCCCCC2)c(C)c1C`, the max response, negative = inhibition was -2.34% (inactive).
The same measure, in the same setting: as for `Cc1cccc(N2C(=O)c3ccc(C(=O)Nc4cccc(C(=O)O)c4)cc3C2=O)c1`, the figure is 13.1% (inactive).
Same read-out and setting: as for `Cn1c(N)c(C(=O)COC(=O)/C=C/c2cccc(C(F)(F)F)c2)c(=O)n(C)c1=O`, the figure is 8.93% (inactive).
Turning to `O=C(O)c1ccccc1/C=N/Nc1ccc(S(=O)(=O)Nc2ccc(Cl)cc2)cc1[N+](=O)[O-]`, the max response, negative = inhibition is -16.1% (inactive).
Consider `Cc1ccc(Cl)cc1N1CCN(C(=O)c2cn(C)c3ccc(S(=O)(=O)N(C)C4CCCCC4)cc3c2=O)CC1`, for which the max response, negative = inhibition is -5.35% (inactive).
On to `CC1CCCN(C(=O)c2cc(-c3ccco3)nc3ccccc23)C1` (stereo unspecified), for which the Potency was 35.5 µM (active).
As to `CC(C)(C)SCCNC(=O)c1cccc([N+](=O)[O-])c1`, the max response, negative = inhibition was -16.4% (inactive).
Still for that read-out and setting: to `O=C(c1cc(-c2ccc(Cl)cc2)on1)N1CCN(c2ccccc2)CC1` belongs 0.117% (inactive); to `O=C(NNC1CC(=O)N(c2cccc(Cl)c2)C1=O)c1cccnc1` (stereo unspecified), 4.73% (inactive).
`Cc1nn(-c2ccc(N3CCCCC3)nn2)c(C)c1CCC(=O)NCc1ccc(F)cc1`: the max response, negative = inhibition is 11.6% (inactive).
On the same count and under the same terms, to `COc1cccc(-c2n[nH]c3c2C(c2cccc(O)c2)N(C)C3=O)c1` (stereo unspecified) belongs 9.73% (inactive).
For the compound `Cc1ccc(-c2ccc(/C=N/NC(=O)CN3CCOCC3)o2)cc1[N+](=O)[O-]`, the Potency was 2.51 µM (active).
Turning to `CC1=C(c2ccc(F)cc2)S(=O)(=O)N=C1N1CCC(C(=O)NCCc2ccccc2C)CC1`, the max response, negative = inhibition was 9.29% (inactive).
Same read-out and setting: as for `CSc1nc(N(C)NC(=O)c2cccc(C)c2)c2ccccc2n1`, the figure is 6.12% (inactive); as for `Cc1ccc(-c2nc(SCc3ccc(Br)cc3)n3[nH]c(=O)cc3n2)cc1`, 16.1% (inactive).
Same read-out and setting: to `Cc1c2cnn(-c3ccccc3)c(=O)c2c(C)n1C(C)C(=O)Nc1ccc(Br)cc1F` (stereo unspecified) belongs 11.8% (inactive); to `O=C(c1ccc(CSc2ccccc2)cc1)N1CCCCCC1`, -7.06% (inactive); to `NCCCNCCCCN(CCCN)/[N+]([O-])=N/O`, 8.85% (inactive).
Still for that read-out and setting: to `Cc1cccc(CSc2nc3ccncc3n2CC(=O)N(C)C2CCCCC2)c1` belongs -0.866% (inactive).
With `COc1ccc(CCN=C2SCC(=O)N2Cc2ccccc2)cc1OC`, the max response, negative = inhibition was 3.18% (inactive).
Regarding `O=C1C=CC(=O)N1c1ccc(N2CCCCC2)cc1`, the Potency is 17.8 µM (active).
Take `O=C(c1csnn1)N1CCC2(CC1)CN(c1ncccn1)C2`: the max response, negative = inhibition was -1.15% (inactive).
The same measure, in the same setting: as for `CN(C)c1nc(NN)nc(Nc2ccc(F)cc2)n1`, the figure is -11.3% (inactive); as for `O=C1NC(c2ccc(-c3ccccc3[N+](=O)[O-])o2)C(C(=O)c2ccc(Cl)cc2)C(O)(C(F)(F)F)N1` (stereo unspecified), -20.1% (inactive).
Same read-out and setting: to `Cc1cccc(NC(=O)C2CCCN2S(=O)(=O)c2cccc3nsnc23)c1C` (stereo unspecified) belongs -10.9% (inactive).
On to `Cc1ccc(-c2nc3ccccn3c2Nc2c(C)cccc2C)o1`, for which the Potency is 79.4 µM (active).
As for `CCC(=O)Nc1cccc(C(=O)OCc2cc(=O)n3nc(CC)sc3n2)c1`, the max response, negative = inhibition was 7.59% (inactive).
For `O=C(CCN1CCc2ccccc2C(O)(c2ccccc2)C1)c1ccc2c(c1)OCCO2` (stereo unspecified), the Potency was 35.5 µM (active).
For the compound `CCN(CC)C(=O)CSc1nnc(CNc2ccc(F)cc2)n1Cc1ccco1`, the max response, negative = inhibition was 6.05% (inactive).
Consider `O=C(Nc1ccccc1Cl)N1CCC(CN2CCCC2)CC1`, for which the max response, negative = inhibition was 6.62% (inactive).
Still for that read-out and setting: to `Cc1ccc(C2CCN(C(=O)c3cnn(-c4ccccc4Cl)c3C3CCN(C(=O)OC(C)(C)C)CC3)C2)cc1` (stereo unspecified) belongs 14.7% (inactive); to `Cc1ccc(OCC(=O)Nc2ccc(OCc3cc(=O)n4c(C)csc4n3)cc2)cc1C`, -8.2% (inactive).
On the same count and under the same terms, to `COc1ccc(CCn2cc3c(c2-c2ccc(Br)cc2)c(=O)n(C)c(=O)n3C)cc1OC` belongs -7.8% (inactive).
As for `COc1ccc(-c2cc(C(=O)NC(Cc3c[nH]c4ccccc34)C(=O)O)c(C)o2)cc1OC` (stereo unspecified), the Potency is 44.7 µM (active).
As to `CCOc1cccc(NC(=O)CSc2ncc(-c3ccc(Cl)cc3)[nH]2)c1`, the max response, negative = inhibition is -19.8% (inactive).
As to `Cc1ccc(C2=C/C(=C\c3cccnc3)C(=O)O2)cc1`, the max response, negative = inhibition was -0.781% (inactive).
Still for that read-out and setting: as for `CCCCC/C=C\C/C=C\CCCCCCCCCC(N)=O`, the figure is -2.13% (inactive); as for `CCc1c(C)sc(NC(=O)C2c3ccccc3Oc3ccccc32)c1C(=O)OC(C)C`, -13.1% (inactive).
Still for that read-out and setting: as for `N#Cc1c(C(F)(F)F)cc(-c2ccc(Cl)cc2)nc1SCC(=O)O`, the figure is -2.18% (inactive).
Turning to `COc1cc(C(=O)N2CCN(C(=O)COc3cccc(C)c3)CC2)cc(OC)c1OC`, the max response, negative = inhibition is -6.68% (inactive).
Still for that read-out and setting: as for `COc1ccccc1-c1nnc(SCC(N)=O)o1`, the figure is 10.5% (inactive).
Same read-out and setting: to `O=C1CC(c2ccccc2)CC2=C1C(c1ccco1)n1nc(C(F)(F)F)nc1N2` (stereo unspecified) belongs -0.088% (inactive); to `Cc1ccc(C2C=C(c3ccc(Cl)cc3)Nc3nc(NC(=O)CCC(=O)O)nn32)cc1` (stereo unspecified), -1.64% (inactive); to `CC(=O)Nc1ccc(S(=O)(=O)Nc2ccc(N3CCCCC3)cc2)cc1`, 6.02% (inactive).
On the same count and under the same terms, to `COc1ccc(CCNC(=O)c2cc3cccc4c3n2CC(C)S4)c(OC)c1OC` (stereo unspecified) belongs 4.11% (inactive).
As to `COC(=O)/C=C\C(=O)Nc1cccc([N+](=O)[O-])c1`, the Potency is 22.4 µM (active).
`C=C1C(=O)C23C(O)C1CCC2[C@]12COC3(O)C(O)C1C(C)(C)CC[C@H]2O` (stereo partly specified): the Potency was 14.1 µM (active).
For the compound `Cc1cccc(-n2ccnc2SCC(=O)Nc2cccc3ccccc23)c1C`, the max response, negative = inhibition was 21% (inactive).
On the same count and under the same terms, as for `Cn1cc(-c2nc3cnc(N4CCNCC4)nc3n(CCC#N)c2=O)c2ccccc21`, the figure is -5.94% (inactive); as for `CC(C)(C)OC(=O)C1=C(CO)CS[C@@H]2[C@H](NC(=O)Cc3ccccc3)C(=O)N12`, -17.3% (inactive); as for `CC(=O)/C(C)=N\O`, -2.4% (inactive).
Turning to `O=C1N(Cc2ccccc2)c2ccc(Cl)cc2C1(O)c1c[nH]c2ccccc12` (stereo unspecified), the max response, negative = inhibition is -7.22% (inactive).
Regarding `O=C(c1cccnc1)N(Cc1ccccc1)C(=O)c1cccnc1`, the max response, negative = inhibition was -6.19% (inactive).
Still for that read-out and setting: as for `O=c1[nH]c2ccccc2s1`, the figure is 1.06% (inactive).
For the compound `CC(=O)Oc1ccc(N(C(C)=O)S(=O)(=O)c2ccc3ccccc3c2)cc1Br`, the max response, negative = inhibition was 7.52% (inactive).
The same measure, in the same setting: as for `O=c1[nH]c(/C=C/c2cccc(Br)c2)nc2ccccc12`, the figure is -10.9% (inactive); as for `CCOc1ccc(N(Cc2ccccc2)C(=O)c2nc(SCC)ncc2Cl)cc1`, 3.07% (inactive).
